# In PubChem BioAssay (NCI):
# Compounds without any hit were thinned out: in the full panel of roughly 83,000, 20% have a hit.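 How to read the values: 0–100, growth inhibition (40 = 60% inhibited); 0, no net growth; -100 to 0, cell death (-40 = 40% of starting cells died; -100 = all dead).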 Unmarked numbers belong to inactive results. The source made the active and inactive calls. How the source made its calls: active means growth percent below 10; inactive means the rest.
# System: UACC-257 melanoma
# Assay: NCI-60 one-dose screen, 48 h (100 = growth as untreated, 0 = no growth, -100 = all killed)
# Details: 10 µM unless noted
row,Compound,growth
1,COc1ccc(N=C2CSc3nnc(-c4cc(F)c(Cl)cc4Cl)n3N2)cc1,38.5%
2,Nc1c(C(=O)Nc2cccc(Cl)c2)sc2nc3c(cc12)C(=O)CCC3,68.9%
3,COc1ccc(CNc2c3ccccc3nc3ccc(OC)cc23)cc1,6.58% (active)
4,CCOC(=O)c1cc(C(=O)OCC)c(C)nc1C,107%
5,NC(=O)N/N=C\c1ccc([N+](=O)[O-])o1,91.9%
6,Cc1ccc(NC(=O)c2sc3nc4c(cc3c2N)C(=O)CCC4)cc1Cl,95.1%
7,COc1ccc(-n2c(COc3ccc(F)cc3)n[nH]c2=S)cc1,186%
8,COc1ccccc1-[n+]1cc(-c2ccc(-c3ccccc3)cc2)n2c1CCCCC2,-22.9% (active)
9,Nc1cc(C(=O)O)cc(C(=O)O)c1,110%
10,CN(C)c1nc(-c2cccs2)n2nc(-c3ccco3)cc2n1,113%
11,O=C(Nc1cccc(-n2ccc3c(NC(=O)c4ccccc4)nccc32)c1)c1ccc(N2CCOCC2)c(C(F)(F)F)c1,58%
12,CNC(=O)c1c(NC(=O)c2ccc(C(C)C)cc2)sc2c1CCC(=O)C2,1.16% (active)
13,CC(CN1CCN(CC(C)Nc2ccnc3cc(Cl)ccc23)CC1)Nc1ccnc2cc(Cl)ccc12 (stereo not drawn),-61.4% (active)
14,Cc1c2c(cc3c1[nH]c1ccccc13)C=NCC2,106%
15,CC(C)c1ccc2c(c1)CCC1C2CCCC1(C)NCc1ccccc1 (stereo not drawn),-31.2% (active)
16,CC1(C)OC2OC3C(CN)OC(c4ccccc4)OC3C2O1 (stereo not drawn),105%
17,O=C1Nc2ccc(Br)cc2/C1=N/c1nc(-c2ccccc2)cs1,78.2%
18,CS(=O)(=O)c1ccc(C(=O)N/N=C/c2ccccc2Cl)cc1,64.5%
19,Cc1ccc(Nc2cccc3ccccc23)cc1,86.4%
20,CCCCc1nc(Cl)c(C2CC(c3ccc(S(N)(=O)=O)cc3)=NN2c2ccc(C#N)cc2)[nH]1 (stereo not drawn),86.2%

row,Compound,growth
1,O/N=C1\c2ccccc2-c2ccc(Br)cc21,106%
2,CCN(CC)CCCC(C)Nc1c(-c2ccccc2)cnc2cc(Cl)ccc12 (stereo not drawn),-26.6% (active)
3,OC(COCc1ccccc1)COCc1ccccc1,97.9%
4,O=C(CC(=O)c1cccc(Cl)c1)c1cccc(Cl)c1,52.7%
5,O=C1CCCN1C1CCN2CCCc3cccc1c32 (stereo not drawn),111%
6,CC(C)(C)[Si](C)(C)OC1[C@@H](CNC(N)=O)O[C@@H](n2cnc3c(NC(=O)Nc4ccccc4)ncnc32)[C@H]1O[Si](C)(C)C(C)(C)C (stereo partly drawn),78.6%
7,NC(CCC(=O)NC(CS)C(=O)NCC(=O)O)C(=O)O (stereo not drawn),101%
8,C/C(=N\NC(=O)CSc1nc2ccccc2c(=O)n1CCc1ccc(S(N)(=O)=O)cc1)c1ccc(Br)cc1,83.3%
9,CC(C)CCSc1nc(Nc2ccccc2)c(C#N)c(-c2ccc(F)cc2)n1,52.7%
10,CCOC(=O)C1OC2(CCCC2)OC1C(=O)OCC (stereo not drawn),97.7%
11,CS(=O)(=O)c1ccc(C(=O)N/N=C/c2ccccc2O)cc1,22.6%
12,O=C(NCCN1CCCC1)n1cc(-c2ccncc2)c(-c2cc(O)cc(Cl)c2)n1,43.4%
13,C[C@@H]1N=C(c2ccc3ccccc3c2)Nc2nc3ccccn3c2C1=O,40.9%
14,CNCCCn1c2c(c3ccc(Cl)cc3c1=O)C(=O)c1cc(OC)cnc1-2,56.9%
15,CC(=O)Oc1ccccc1C(=O)Nc1ncc([N+](=O)[O-])s1,39.2%
16,O=C1/C(=C/c2ccccc2)SC(=Nc2ccccc2)N1Nc1ccccc1,10.5%
17,Oc1c(C(Nc2cccc3ccccc23)c2ccccc2)ccc2cccnc12 (stereo not drawn),22.5%
18,COc1ccc(CC2c3cc(OC)c(OC)cc3CC[N+]2(C)CCC(=O)OCCCCCOC(=O)CC[N+]2(C)CCc3cc(OC)c(OC)cc3C2Cc2ccc(OC)c(OC)c2)cc1OC (stereo not drawn),100%
19,CCn1c(Cc2ccccc2Nc2c(Cl)cccc2Cl)nnc1SCC(=O)Nc1ccccc1C(F)(F)F,101%

# System: M14 melanoma
# Assay: as above
# Details: 10 µM unless noted
row,Compound,growth
1,COc1ccc(N=C2CSc3nnc(-c4cc(F)c(Cl)cc4Cl)n3N2)cc1,-44.7% (active)
2,Nc1c(C(=O)Nc2cccc(Cl)c2)sc2nc3c(cc12)C(=O)CCC3,26.9%
3,COc1ccc(CNc2c3ccccc3nc3ccc(OC)cc23)cc1,19.5%
4,CCOC(=O)c1cc(C(=O)OCC)c(C)nc1C,111%
5,NC(=O)N/N=C\c1ccc([N+](=O)[O-])o1,112%
6,Cc1ccc(NC(=O)c2sc3nc4c(cc3c2N)C(=O)CCC4)cc1Cl,122%
7,COc1ccc(-n2c(COc3ccc(F)cc3)n[nH]c2=S)cc1,112%
8,COc1ccccc1-[n+]1cc(-c2ccc(-c3ccccc3)cc2)n2c1CCCCC2,11.1%
9,Nc1cc(C(=O)O)cc(C(=O)O)c1,98.9%
10,CN(C)c1nc(-c2cccs2)n2nc(-c3ccco3)cc2n1,98%
11,O=C(Nc1cccc(-n2ccc3c(NC(=O)c4ccccc4)nccc32)c1)c1ccc(N2CCOCC2)c(C(F)(F)F)c1,38.6%
12,CNC(=O)c1c(NC(=O)c2ccc(C(C)C)cc2)sc2c1CCC(=O)C2,-39.4% (active)
13,CC(CN1CCN(CC(C)Nc2ccnc3cc(Cl)ccc23)CC1)Nc1ccnc2cc(Cl)ccc12 (stereo not drawn),-88% (active)
14,Cc1c2c(cc3c1[nH]c1ccccc13)C=NCC2,91%
15,CC(C)c1ccc2c(c1)CCC1C2CCCC1(C)NCc1ccccc1 (stereo not drawn),-84.9% (active)
16,CC1(C)OC2OC3C(CN)OC(c4ccccc4)OC3C2O1 (stereo not drawn),120%
17,O=C1Nc2ccc(Br)cc2/C1=N/c1nc(-c2ccccc2)cs1,87.5%
18,CS(=O)(=O)c1ccc(C(=O)N/N=C/c2ccccc2Cl)cc1,91.9%
19,Cc1ccc(Nc2cccc3ccccc23)cc1,89.6%
20,CCCCc1nc(Cl)c(C2CC(c3ccc(S(N)(=O)=O)cc3)=NN2c2ccc(C#N)cc2)[nH]1 (stereo not drawn),88.1%

row,Compound,growth
1,O/N=C1\c2ccccc2-c2ccc(Br)cc21,129%
2,CCN(CC)CCCC(C)Nc1c(-c2ccccc2)cnc2cc(Cl)ccc12 (stereo not drawn),-95.7% (active)
3,OC(COCc1ccccc1)COCc1ccccc1,103%
4,O=C(CC(=O)c1cccc(Cl)c1)c1cccc(Cl)c1,37.3%
5,O=C1CCCN1C1CCN2CCCc3cccc1c32 (stereo not drawn),100%
6,CC(C)(C)[Si](C)(C)OC1[C@@H](CNC(N)=O)O[C@@H](n2cnc3c(NC(=O)Nc4ccccc4)ncnc32)[C@H]1O[Si](C)(C)C(C)(C)C (stereo partly drawn),54.3%
7,NC(CCC(=O)NC(CS)C(=O)NCC(=O)O)C(=O)O (stereo not drawn),108%
8,C/C(=N\NC(=O)CSc1nc2ccccc2c(=O)n1CCc1ccc(S(N)(=O)=O)cc1)c1ccc(Br)cc1,70.3%
9,CC(C)CCSc1nc(Nc2ccccc2)c(C#N)c(-c2ccc(F)cc2)n1,70.1%
10,CCOC(=O)C1OC2(CCCC2)OC1C(=O)OCC (stereo not drawn),105%
11,CS(=O)(=O)c1ccc(C(=O)N/N=C/c2ccccc2O)cc1,32.5%
12,O=C(NCCN1CCCC1)n1cc(-c2ccncc2)c(-c2cc(O)cc(Cl)c2)n1,25.4%
13,C[C@@H]1N=C(c2ccc3ccccc3c2)Nc2nc3ccccn3c2C1=O,19.8%
14,CNCCCn1c2c(c3ccc(Cl)cc3c1=O)C(=O)c1cc(OC)cnc1-2,36%
15,CC(=O)Oc1ccccc1C(=O)Nc1ncc([N+](=O)[O-])s1,14.6%
16,O=C1/C(=C/c2ccccc2)SC(=Nc2ccccc2)N1Nc1ccccc1,-59.3% (active)
17,Oc1c(C(Nc2cccc3ccccc23)c2ccccc2)ccc2cccnc12 (stereo not drawn),0.701% (active)
18,COc1ccc(CC2c3cc(OC)c(OC)cc3CC[N+]2(C)CCC(=O)OCCCCCOC(=O)CC[N+]2(C)CCc3cc(OC)c(OC)cc3C2Cc2ccc(OC)c(OC)c2)cc1OC (stereo not drawn),88.5%
19,CCn1c(Cc2ccccc2Nc2c(Cl)cccc2Cl)nnc1SCC(=O)Nc1ccccc1C(F)(F)F,92.2%
